Bioassay records deposited in PubChem by Broad Institute.
Sampled rows, rich in hits. Any-hit rate of the full collection: about 2.4%.
miR-122 sensor: inhibitors of miR-122 in Huh7 cells | Huh7 miR-122 Renilla luciferase sensor, 48 h; neutral wells = 0, positive control = 100 | activation (reporter increase), % at 12.5 µM | actives 0.3% (n = 340,000);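 active means mean replicate activation score at least 90 and every replicate individually at or above 90; inconclusive means only one of the two criteria met; inactive means neither criterion met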;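 further: higher luciferase means less miR-122 activity so hits act as miR-122 inhibitors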
GSIS activator: primary screen for activators of insulin secretion dependent on glucose, INS-1E cells, GLuc reporter luminescence; activation, % at 16.6 µM; actives 0.61% (n = 370,000); INS-1E GLuc reporter insulin secretion, 2-3 h;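 active means lowest replicate activation of at least 40%, so every replicate reaches that level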;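 further: 0% = median of neutral control wells and 100% = median of IBMX positive control wells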
NSD2 HMT inh: blocks human histone methyltransferase NSD2 | O96028 | NSD2 peptide methylation, AlphaScreen, 120 min | inhibition, % at 12.5 µM | actives 0.54% (n = 310,000)
MITF act: increases MITF-driven TRPM1 promoter luciferase signal; activation, % at 12.5 µM; actives 0.75% (n = 300,000); AID 588334; SK-MEL-5 TRPM1-promoter luciferase, 24 h; % of positive control, neutral wells = 0;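 active means mean activation of at least 80% with every replicate also reaching 80%; inconclusive means mean reaches 80% but some replicate falls short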;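 further: 0% = neutral control wells and 100% = parthenolide positive control wells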
Wnt act: Wnt/beta-catenin pathway activation. activation, % at 9.35 µM. AID 743398. Wnt/beta-catenin reporter cell assay, activator, plate reader. actives 1.2% (n = 300,000); in the data active means activation above about 30%, passing the limit was not always enough; inconclusive means no clear call, values can overlap the other calls;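 further: 0% = neutral control wells and 100% = positive control wells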
DYRK1A inh: Dyrk1A (rat) kinase inhibition; Q63470; ADP-Glo luminescence, NFATc1 peptide; inhibition, % at 12.5 µM; actives 0.43% (n = 310,000); AID 504441;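 further: plate controls were vehicle with enzyme for no effect and no enzyme for full effect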
Numbers without * were called inactive; ? = inconclusive; / = no result shown; [ ] = another dose, or the depositor's remark. Unless noted, no stated cut-off is given here; in the data, active means inhibition above about 50%; inactive means the rest.

SMILES	miR-122 sensor	GSIS activator	NSD2 HMT inh	MITF act	Wnt act	DYRK1A inh
CS(=O)(=O)Nc1ccc2c(c1)[C@H]1C[C@H](CC(=O)NCc3ccc(Oc4ccccc4)cc3)O[C@@H](CO)[C@H]1O2	-1[16.7 µM]	2	/	/	/	/
CCCN(C)C[C@H]1Oc2cc(-c3cccnc3)ccc2S(=O)(=O)N([C@H](C)CO)C[C@H]1C	-2[16.7 µM]	-17	/	/	/	/
COc1ccc(NC(=O)Nc2ccc3c(c2)C(=O)N([C@H](C)CO)C[C@@H](C)[C@H](CN(C)S(=O)(=O)c2ccc(OC)cc2)OCCCC[C@@H](C)O3)cc1	-1[16.7 µM]	0	/	/	/	/
Cc1ccc(-n2c(C)cc(/C=C3\SC(=O)NC3=O)c2C)cc1	32	-66	5	78	18	/
Nc1nc(-c2ccco2)c(-c2ccco2)s1	-3	/	4	-4	/	-3
Cc1ccnc(NC(=O)C2CC(=O)N(c3ccc4c(c3)OCCO4)C2)c1 (stereo not drawn)	14	-2	7	99*	46*	2
COc1ccc(C(=O)Nc2cccc(OC(=O)c3ccco3)c2)cc1	-2	12	1	110*	28	14
CC(Oc1ccccc1)C(=O)N=Nc1c(O)[nH]c2ccc([N+](=O)[O-])cc12 (stereo not drawn)	232*	-17	44	12	-3	15
COc1ccc(-c2nc3nc(C)cc(C)n3n2)cc1	24	/	-16	44	33*	-1
Fc1ccc2nc(Nc3nc4c(F)cccc4s3)sc2c1	/	-16	-1	9	/	-1
O=C(O)c1ccc(-c2noc(-c3ccccc3F)n2)cc1	/	13	/	5	16	19
O=C(NC(=S)Nc1ccc(Br)cn1)c1cncc(Br)c1	-6	/	4	-6	/	-5
Nc1c(-c2ccc(Cl)cc2)cnc2c(-c3ccc(F)cc3)cnn12	0	5	3	111*	46*	4
N/C(=N\OC(=O)c1ccco1)c1cccnc1	/	3	-2	32	38*	-2
C[C@H](CO)N1C[C@H](C)[C@H](CN(C)S(=O)(=O)c2ccc(Cl)cc2)Oc2ccc(NC(=O)CCN3CCOCC3)cc2C1=O	-5[16.7 µM]	2	/	/	/	/
O=C1c2ccccc2C(=O)N1N=Cc1ccc2c(c1)OCO2	/	1	0	/	52*	/
COc1ccc(NC(=O)N2C[C@@H](O)COC[C@H]3O[C@@H](CC(=O)NCc4ccccc4OC)CC[C@@H]32)cc1	-5[16.7 µM]	-4	/	/	/	/
O=C(O)CSc1nnc2c(n1)[nH]c1ccccc12	/	1	-9	1	-1	2
O=C(O)C1Cc2c([nH]c3ccccc23)C(c2ccc3c(c2)OCO3)N1 (stereo not drawn)	7	46*	/	-1	2	11
N#C/C(=C\c1ccc(O)c(Br)c1)C(=O)NCc1ccccc1	-8	-3	/	4	0	86*
Cn1c(SCC#N)nc2ccccc2c1=O	/	29	-1	-6	-3	2
COc1ccc2nc(NC(=O)c3c(C)noc3C)sc2c1	5	-1	0	/	35*	9
CN(c1ccccc1)c1nc(N)c([N+](=O)[O-])c(N2CCOCC2)n1	/	45*	2	21	2	5
O=C(Cc1nnc(NC(=O)c2ccccc2)s1)N/N=C\c1ccc(O)c(O)c1	-2	24	68*	-9	-3	1
CNC[C@H]1Oc2cc(C#Cc3ccc(OC)cc3)ccc2S(=O)(=O)N([C@H](C)CO)C[C@@H]1C	5[16.7 µM]	-10	/	/	/	/
SMILES	miR-122 sensor	GSIS activator	NSD2 HMT inh	MITF act	Wnt act	DYRK1A inh
CN1C(=O)c2cc(NC(=O)c3ccc(F)cc3)ccc2OC[C@H]2O[C@@H](CC(=O)N3CCOCC3)CC[C@H]21	-3[16.7 µM]	8	/	/	/	/
O=C(OCC(=O)c1ccc(Br)s1)c1ccc(O)cc1	-3	-5	0	40	43*	/
Cc1noc(C)c1S(=O)(=O)Nc1ccc2c(c1)C(=O)N([C@@H](C)CO)C[C@@H](C)[C@@H](CN(C)S(=O)(=O)c1cn(C)cn1)OCCCC[C@@H](C)O2	8[16.7 µM]	17	/	/	/	/
COc1cccc(CN2CCC3(CC2)CN(C(=O)C2CC2)[C@H](CO)c2[nH]c4cc(OC)ccc4c23)c1	/	-9	/	/	/	/
N#CC1=C(c2ccccc2)/C(=C/c2ccccc2)OC1=O	-4	16	2	-92	/	-2
C[C@H](CO)N1C[C@H](C)[C@@H](CN(C)Cc2ccc(Oc3ccccc3)cc2)Oc2c(NC(=O)c3ccncc3)cccc2C1=O	111*[16.7 µM]	-42	/	-14	-5	5
O=Cc1ccc(Oc2cnccn2)cc1	-23	4	-4	15	1	1
NC(COCc1ccccc1)c1csc(Nc2ccc(C(F)(F)F)cn2)n1 (stereo not drawn)	/	254	/	/	-2	/
CC(C)OC(=O)N(C)C[C@H]1OCc2ccccc2-c2c(n(C)c3ccccc23)C(=O)N([C@@H](C)CO)C[C@@H]1C	/	-24	/	/	/	/
CCCN(CCC)CCCNC(=O)c1cc2cc3ccc(OC)cc3nc2o1	-2	/	/	37	-1	37
COc1ccccc1NC(=O)CSc1n[nH]c(Cc2ccccc2)n1	2	43*	0	4	-3	0
CCc1cc2ccc(OC)cc2nc1SCC(=O)Nc1cc(C)on1	2	48*	1	-11	-1	3
C[C@H]1CN([C@@H](C)CO)C(=O)c2cc(C#CC3(O)CCCC3)cnc2O[C@@H]1CN(C)Cc1ccccc1	3[16.7 µM]	4	/	/	/	/
COc1ccccc1C=CC(=O)C=Cc1ccccc1OC	/	8	1	-73	19	-3
COC(=O)c1ccc(/C=N/N2CCN(Cc3ccc(Cl)cc3)CC2)cc1	-1	4	-1	/	51*	/
Cc1ccc(Nc2ncnc3ccccc23)cc1	-4	17	-4	?	/	13
Cc1csc(NC(=O)c2nc3nccc(C)n3n2)n1	-2	/	4	49	/	-2
Cc1nn(CCc2n[nH]c(=S)n2-c2cccc(Cl)c2)c(C)c1[N+](=O)[O-]	-3	-1	9	3	/	-6
Cc1ccc(S(=O)(=O)NCC[C@H]2CC[C@@H](NC(=O)c3cnccn3)[C@@H](CO)O2)cc1	5[16.7 µM]	2	/	/	/	/
N/C(=N\OC(=O)c1ccc(Cl)cc1)c1ccn[nH]1	-8	7	-2	?	49*	7
O=C(NN1C(=O)C2C3c4ccccc4C(c4ccccc43)C2C1=O)C1CC1 (stereo not drawn)	/	-3	1	-5	51*	-2
CCOc1ccccc1C(=O)N1CCN(c2cccc(Cl)c2)CC1	139*	-19	1	-49	/	-83
Cc1ccc(-c2nc(Nc3cccc(O)c3)c3ccccc3n2)cc1	/	10	-3	7	1	64*
Cc1cc(C)c2[nH]c(O)c(N=NC(=S)NCC3CCCO3)c2c1 (stereo not drawn)	1	69*	-1	-15	-14	-2
Cc1cccc(C)c1OCCn1nnc2ccccc21	-2	1	0	4	0	-1
C/C(=N\NC(=O)c1cc2c(s1)CCC(C)C2)c1ccc[nH]1 (stereo not drawn)	8	7	-2	104*	?	-2
CC(=O)OC1[C@H](Oc2c(O)c(C)c3c4c2[C@@H](C)CC[C@@H]4[C@@H](C)C[C@@H]3C=C(C)C)OC[C@@H](O)[C@@H]1O (stereo partly drawn)	9	/	/	-5	-3	5
Cc1ccc(-c2nn3c(C)nnc3c3ccccc23)cc1S(=O)(=O)NCCN1CCOCC1	198*	3	-2	8	/	-4
